An excerpt weighted towards active compounds, which were near 9.4% of everything screened.
SARS PLpro yeast = SARS-CoV PLP inhibition in yeast; S. cerevisiae expressing SARS-CoV PLpro, growth rescue; Potency, µM (doses to about 32.9 µM), without a hit: at the top dose activity, positive = growth rescue, actives largely listed as activators; actives 0.19% (n = 330,000); AID 485353; calls by dose curve; further: 0% is about no effect; nearly all actives have a fitted effect of over 55% in size
AMA1 RON2 block = disrupts binding of P. falciparum AMA1 to RON2. AID 720542. AlphaScreen AMA1-biotinylated RON2 peptide binding. Potency, µM (doses to about 58.2 µM), without a hit: top-dose activity change, negative = inhibition, usual class: inhibitors. actives 0.2% (n = 360,000);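 further: 0% = vehicle wells and -100% = peptide control; nearly all actives have a fitted effect of over 45% in size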
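AMA1 (3D7) with his tag at 25 nM final met compounds first, then biotinylated RON2 peptide at 25 nM; detection used donor plus acceptor beads, 10 µg/mL apiece, read by AlphaScreen after 30 min at room temperature.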
Pf growth 96h = P. falciparum growth inhibition at 96 hour, primary screen for plastid delayed-death inhibitors; AID 504834; Potency, µM (series often up to 28.7 µM), without a hit: at the highest dose activity change, negative = inhibition, hits mostly inhibitors; P. falciparum luciferase reporter growth, 96 h; actives 6.9% (n = 320,000); further: on the % scale 0 is the no-effect control and ±100 the full control effect
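Delayed-death screen, second-generation endpoint: infected erythrocytes, 2% hematocrit, 0.05% parasitemia final; 96 hours at 37 C, 5% CO2; luciferase detection reagent; luminescence decrease equals reduced growth.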
Pf growth 48h = P. falciparum growth inhibition at 48 hours (one generation); AID 504832; P. falciparum luciferase growth in erythrocytes, 48 h; Potency, µM (series often up to 28.7 µM), for inactives: at the highest dose activity change, negative = inhibition, most hits filed as inhibitors; actives 5.9% (n = 310,000); further: on the % scale 0 is the no-effect control and ±100 the full control effect
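Compounds are pin-transferred into medium, infected erythrocytes (2% hematocrit, 0.1% parasitemia final) are added, and plates sit one parasite generation at 37 C in 5% CO2. Detection reagent is then added and luminescence measured.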
The depositor's hits bear a star; u = inconclusive; x = no result given; ! = a repeat was not active; [ ] = remark or other dose. Unless noted, the call rests on the fitted dose curve; in most records, active means well fitted curve in the direction sought with a large enough effect; inconclusive means small, poorly fitted or top-dose-only effect, or another doubt; inactive means no such curve, though single readings can be large; an effect the other way counts as inactive or inconclusive. Potency means the concentration at half of the fitted maximal effect.

SMILES | SARS PLpro yeast | AMA1 RON2 block | Pf growth 96h | Pf growth 48h
COc1ccc(-c2nn(-c3ccccc3)cc2C(=O)N(C)C)cc1 | 0% | -4% | u | 34%
CCn1c(C)c(C)c2cc(C(=O)NCCCN3CCCC3)ccc21 | u | -4% | 2% | -35%
COc1ccc(CN2C(=O)c3cccc4cccc(c34)C2=O)cc1 | 2% | -15% | 87% | u
C1CCN2CC3CC(CN4CCCC[C@@H]34)[C@H]2C1 | x | 0% | x | x
CN1C(=O)c2oc3ccccc3c(=O)c2C1c1ccncc1 (stereo not drawn) | -1% | -11% | 4% | 10%
CNc1nc(C)c(C(C)=O)cc1C#N | -9% | 12% | x | 11%
c1ccc(C2(CN3CCNC[C@H]3Cc3cccc4ccccc34)CC2)cc1 | 3% | -2% | u | u
COc1ccc(NS(=O)(=O)c2cccc(C(=O)NCc3ccccc3CN3CCCC3)c2)cc1 | 0% | 1% | 13µM* | 13µM*
O=C(/C=C/c1ccc(S(=O)(=O)NCc2ccco2)cc1)N1CCN(c2ccccc2)CC1 | -4% | -1% | 3.7µM* | u
CC(=O)Nc1ccc2c(c1)nc(C)n2Cc1ccccc1 | -7% | -1% | 0.41µM* | 5%
CC(C)OCCCN1CC(=O)N2C(c3cccc([N+](=O)[O-])c3)c3[nH]c4ccccc4c3C[C@H]2C1=O (stereo partly drawn) | 1% | -8% | u | 8.3µM*
CCOc1ccccc1NC(=O)C1CCCN(S(=O)(=O)c2ccc(OC)c(C)c2)C1 (stereo not drawn) | 0% | -3% | x | 10µM*
Cc1nc2ccccc2n1C(C)c1nc2ccccc2n1CC(=O)c1ccsc1 (stereo not drawn) | x | -5% | x | x
O=C(Nc1ccc2c(c1)Cc1ccccc1-2)c1ccccc1F | x | 5% | x | x
Cc1ccc(C(=O)c2sc3c(c2N)c(=O)[nH]c(=O)n3CCc2ccccc2)cc1 | 15% | -13% | 9.3µM* | u
CN(C(=O)COC(=O)Cn1c(C(F)(F)F)nc2ccccc21)c1c(N)n(Cc2ccccc2)c(=O)[nH]c1=O | 3% | 1% | 29% | 25%
N#CCC(=O)N/N=C/c1cc(Br)ccc1OCc1cccc2ccccc12 | -1% | 12% | u | 13µM*
CC(C)c1nc2c(s1)CCc1onc(-c3cccc([N+](=O)[O-])c3)c1-2 | 1% | -16% | 24% | -26%
COc1ccc(C)cc1NC(=O)NC1CCCc2ccccc21 (stereo not drawn) | 1% | 5% | 16% | 12µM*
COc1ccc(-c2cc(=O)oc3c(C)c(OCC(=O)NCC4CCC(C(=O)O)CC4)ccc23)cc1 (stereo not drawn) | 1% | 9% | 13µM* | -34%
CCOC(=O)c1c(NC(=O)C2c3ccccc3Oc3ccccc32)sc(C(N)=O)c1C | -9% | -2% | u | x
CCCc1ccc(-c2cc(C(=O)N3CCN(c4ccccn4)CC3)c3ccccc3n2)cc1 | -1% | -4% | 5.2µM* | 6%
O=C(N/N=C/c1ccc([N+](=O)[O-])s1)c1cccc(Br)c1 | -44% | 37% | 4.1µM* | 4.1µM*
NC(=O)C1CCN(c2nc(C3CC3)nc3c2nnn3Cc2ccccc2)CC1 | -10% | -4% | u | 13µM*
COc1ccc(/C=N/n2c(C)nc3c([nH]c4ccccc43)c2=O)cc1CN1CCCC(C)(C)C1 | 0% | -1% | 5.2µM* | 12µM*
SMILES | SARS PLpro yeast | AMA1 RON2 block | Pf growth 96h | Pf growth 48h
Cc1ccc(Cl)cc1NC(=O)c1ccc(NC(=O)CCC(=O)O)cc1 | -3% | 8% | 0% | -12%
Cc1ccc(NC(=O)CCS(=O)(=O)c2cc3[nH]c(=O)c(=O)[nH]c3cc2C)cc1 | 0% | -10% | 4.1µM* | 6%
COc1ccc(C(=O)Nc2ccc(N3CCOCC3)cc2)cc1S(=O)(=O)N1CCOCC1 | -1% | -19% | 9% | 43%
CC1CCc2nn(CC(=O)NC3CCCC(C)C3C)cc2C1 (stereo not drawn) | -7% | 2% | 0.37µM* | 7%
N#Cc1sc2nc3c(cc2c1N)CCCC3 | -53% | 20%[11.6 µM] | 12µM* | 74%
CCc1cc(=O)oc2c(CNCc3c(F)cccc3Cl)c(O)ccc12 | 0% | 38% | u | 9.3µM*
COc1ccccc1Cn1c(=O)c2ccccc2n2c(SCc3csc(C)n3)nnc12 | 1% | 0% | 5.2µM* | u
COc1ccc2[nH]c3c(NCCN4CCCCC4)ncnc3c2c1 | 1% | x | 20% | 2.1µM*
COC(=O)[C@@]1(Cc2ccc(OC)cc2)[C@H]2c3cc(C(=O)N(C)C)n(Cc4ccc(OC(F)(F)F)cc4)c3C[C@H]2CN1C(=O)c1ccccc1 | 0% | -21% | 3.3µM* | u
COc1ccccc1OCC(=O)NC1CCCc2ccccc21 (stereo not drawn) | -2% | -3% | -5% | -3%
N#Cc1c(NC(=O)CSc2ncn[nH]2)sc2c1CCCCC2 | -1% | 29% | x | 9.3µM*
CCC(C)n1c(C)nc2c(c1=O)c1nc3ccccc3nc1n2CCC1=CCCCC1 (stereo not drawn) | -2% | 0% | 12µM* | 13µM*
CCOC(=O)C1CCCN(C(=O)c2csc(-c3ccc4c(c3)CCO4)n2)C1 (stereo not drawn) | 0% | -6% | 35% | 23%
N=c1c(C(=O)NCc2ccco2)cc2c(=O)n3ccccc3nc2n1Cc1ccccc1 | 0% | -4% | x | u
Cc1ccc(OCC(=O)NCCCNC(=O)c2ccccn2)cc1 | 1% | 15% | u | -22%
CCCCCCCCOC(=O)CCn1[nH]c(=O)c2ccccc2c1=O | -33% | -13% | 10µM* | u
Cc1nc(SCC(=O)NNC(=O)c2ccc(F)cc2)c2ccccc2n1 | x | 76% | x | x
Nc1ccccc1N=Nc1ccccc1N | -15% | 32µM* | 415% | 293%
COC(=O)C(Cc1ccc(OC(=O)c2ccc(Cl)cc2)cc1)N1Cc2ccccc2C1=O (stereo not drawn) | -10% | -4% | 170% | 79%
COc1ccccc1CC(=O)Nc1ccc(-c2nnc(-c3ccco3)o2)cc1 | 3% | 12% | 135% | 8.3µM*
CC(=O)N(CN1C(=O)CCC1=O)c1ccc(Cl)c(Cl)c1 | 3% | 0% | u | 8%
CN(c1ccccc1)c1nc(N)c([N+](=O)[O-])c(Nc2ccccc2F)n1 | 0% | -13% | u | -17%
CC(C)CN(C(=O)/C=C/c1nc2ccccc2s1)C1CCS(=O)(=O)C1 (stereo not drawn) | 4% | 16% | 7.4µM* | u
CCc1cccc(C)c1NC(=O)C1CCN(c2nn3c(=O)cc(C)nc3s2)CC1 | 0% | 8% | 9.3µM* | -11%

From PubChem
